Assay outcomes from PubChem BioAssay.
The list is not random: actives were taken first. Their share in the collection is about 6.8%.
T cruzi growth-1: blocks T. cruzi growth in NIH3T3 culture; hit rate 5.9% among 77,000; inhibition, % at 8.34 µM; T. cruzi beta-gal in NIH3T3, GalScreen luminescence, 90 h; AID 624255;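 active = mean inhibition above about 93%, with at least 55% of replicates each passing it, limit read from the data, passing the limit was not always enough; inconclusive = only one of those two conditions holds; inactive = neither condition holds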
C diff HTS: blocks growth of Clostridium difficile; Clostridium difficile clinical isolate growth, OD600, 24 h; stronger effect = lower value; growth activity, negative = inhibition, % at 16 µg/mL (by protocol); hit rate 0.25% among 86,000;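 active = mean growth activity at or below -80% and every replicate also at or below -80%; inconclusive = mean at or below -80% but some replicate above -80%; inactive = mean growth activity above -80%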;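 note: 0% = DMSO wells and -100% = levofloxacin 16 µg/mL wells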
Pf Dd2 growth: blocks growth of Plasmodium falciparum Dd2 parasites. P. falciparum Dd2 growth, SYBR Green, 72 h; stronger effect = lower value. activity change, % at 10 µM. hit rate 2.3% among 94,000. AID 1159554; in the data active = activity change below about -80%; inconclusive = no clear call, values can overlap the other calls
T cruzi growth-2: inhibitors of T. cruzi proliferation; shares compounds with T cruzi growth-1; T. cruzi beta-gal in NIH3T3, GalScreen luminescence, 90 h; inhibition, % at 8.35 µM; hit rate 72% among 5,600;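 active = mean replicate inhibition above about 95% and at least 55% of replicates individually reaching it, limit read from the data; inconclusive = only one of the two criteria is met; inactive = neither criterion is met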
T cruzi growth-3: inhibitors of T. cruzi proliferation; T. cruzi beta-gal in NIH3T3, GalScreen luminescence, 90 h; hit rate 21% among 5,600; inhibition, % at 2.09 µM; shares compounds with T cruzi growth-1;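 active = mean inhibition above about 95%, with at least 55% of replicates also reaching it, limit read from the data; inconclusive = meets just one of the two conditions; inactive = meets neither condition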;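 note: plate controls were neutral control median for no effect and positive control median for full effect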
3T3 cytotox: kills mouse NIH/3T3 fibroblasts; AID 651742; shares compounds with T cruzi growth-1; NIH/3T3 viability, CellTiter-Glo ATP luminescence, 90 h; cytotoxicity (signal decrease), % at 8.35 µM; hit rate 14% among 5,600;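 active = mean signal decrease across replicates above about 35% based on untreated-well scatter, with enough replicates individually passing, limit read from the data; inconclusive = no rule stated though some were filed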;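 note: 0% = median of neutral control wells and 100% = median of positive control wells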
3T3 cytotox 2: cytotoxicity in mouse NIH/3T3 fibroblasts; shares compounds with T cruzi growth-1; NIH/3T3 viability, CellTiter-Glo ATP luminescence, 90 h; inhibition, % at 24.9 µM; hit rate 56% among 5,600;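 active = mean loss of cell viability signal at or above a set limit, and enough replicates individually reaching it; inconclusive = meets only the mean limit or only the replicate share; inactive = meets neither condition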;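 note: 0% = median of neutral control wells and 100% = median of positive control wells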
Starred values were filed as active, the others as inactive; ? = inconclusive; nt = not tested or not shown.

SMILES	T cruzi growth-1	C diff HTS	Pf Dd2 growth	T cruzi growth-2	T cruzi growth-3	3T3 cytotox	3T3 cytotox 2
C[C@H](CO)N1C[C@H](C)[C@@H](CN(C)Cc2ccccc2)Oc2c(cccc2N(C)C)C1=O	9	-14	19	nt	nt	nt	nt
C[C@H]1CN([C@@H](C)CO)C(=O)c2cccc(NC(=O)Nc3ccc(C(F)(F)F)cc3)c2O[C@@H]1CN(C)S(=O)(=O)c1ccc(F)cc1	90	-2	-17	nt	nt	nt	nt
C[C@H]1CN([C@@H](C)CO)C(=O)c2cc(C3=CCCC3)cnc2O[C@H]1CN(C)C(=O)Nc1ccc(C(F)(F)F)cc1	52	17	-35	nt	nt	nt	nt
C[C@H](CO)N1C[C@H](C)[C@@H](CN(C)Cc2ccccc2)Oc2c(NC(=O)Nc3ccc(C(F)(F)F)cc3)cccc2C1=O	30	13	-7	nt	nt	nt	nt
C[C@H]1CCCCO[C@H](CN(C)C(=O)CCC(F)(F)F)[C@@H](C)CN([C@@H](C)CO)C(=O)c2cc(NS(=O)(=O)c3ccc(F)cc3)ccc2O1	nt	-9	-22	nt	nt	nt	nt
CCCNC(=O)C[C@H]1CC[C@H]2[C@@H](COC[C@H](O)CN2C(=O)Nc2ccccc2OC)O1	117*	nt	-22	97*	0	-8	-10
CN(C)CC(=O)N1[C@H](C#N)[C@H](c2ccccc2-c2ccc(C(=O)N(C)C)cc2)[C@H]1CO	nt	2	25	nt	nt	nt	nt
C[C@@H]1CCCCO[C@H](CN(C)Cc2ccncc2)[C@@H](C)CN([C@@H](C)CO)C(=O)c2cc(NC(=O)CCC(F)(F)F)ccc2O1	-19	-1	nt	nt	nt	nt	nt
COc1ccc(NC(=O)Nc2ccc3c(c2)C(=O)N([C@H](C)CO)C[C@H](C)[C@H](CN(C)S(=O)(=O)c2ccc(F)cc2)OCCCC[C@@H](C)O3)cc1	18	4	?	nt	nt	nt	nt
CCC(=O)N1CCCCN2[C@@H](CO)[C@@H](c3ccc(-c4cccnc4)cc3)[C@@H]2C1	96*	-3	8	90	86	-7	-24
COC(=O)C[C@H]1CC[C@H]2[C@@H](COc3ccc(NC(=O)Nc4ccc(C#N)cc4)cc3C(=O)N2C)O1	nt	1	-11	nt	nt	nt	nt
C[C@H](CO)N1C[C@H](C)[C@@H](CN(C)Cc2ccc(-c3ccccc3)cc2)Oc2ncc(C#CCN(C)C)cc2C1=O	?	-5	nt	108*	82	33	104*
C[C@H]1CCCCO[C@@H](CN(C)C(=O)Nc2ccc(F)cc2)[C@@H](C)CN([C@@H](C)CO)C(=O)c2cc(NC(=O)Nc3ccccc3)ccc2O1	77	-3	-4	nt	nt	nt	nt
CC(C)CC#Cc1ccc2c(c1)O[C@H](CN(C)C(=O)C1CC1)[C@H](C)CN([C@@H](C)CO)S2(=O)=O	94	nt	-44	nt	nt	nt	nt
C[C@H](CO)N1C[C@H](C)[C@H](CN(C)Cc2ccc(C(F)(F)F)cc2)Oc2ccc(NC(=O)Cc3cn(C)c4ccccc34)cc2CC1=O	101*	5	-34	107*	19	20	?
CCNC(=O)Nc1ccc2c(c1)C(=O)N(C)[C@H]1CC[C@H](CC(=O)NC3CCCCC3)O[C@H]1CO2	24	-4	21	nt	nt	nt	nt
CCCNC(=O)N1C[C@@H]2[C@H](c3ccccc31)[C@@H](CO)N2Cc1ccc2c(c1)OCO2	9	6	-16	nt	nt	nt	nt
O=C(Nc1cccc(F)c1)N1CCCCN2[C@@H](CO)[C@H](c3ccc(C#CC4CC4)cc3)[C@@H]2C1	?	49	-19	93	102*	105*	106*
CCCN(C)C[C@@H]1Oc2cc(C#Cc3cccc(F)c3)ccc2S(=O)(=O)N([C@H](C)CO)C[C@@H]1C	108*	6	nt	107*	55	15	106*
O=C(c1ccc2c(c1)OCO2)N1CC[C@@H]2[C@H](CO)Nc3ccc(C#Cc4ccccc4)cc3[C@@H]21	76	-1	-19	nt	nt	nt	nt
C[C@@H]1CN([C@@H](C)CO)C(=O)c2ccccc2-c2ccccc2CO[C@H]1CN(C)C(=O)Cc1ccccc1	90	-8	1	nt	nt	nt	nt
C[C@@H]1CN([C@H](C)CO)C(=O)Cc2cc(NS(=O)(=O)c3ccc(Cl)cc3)ccc2O[C@H]1CN(C)Cc1ccccc1	100*	0	2	110*	103*	7	16
CCCN(C)C[C@H]1OCCCC[C@H](C)Oc2ccc(NS(=O)(=O)c3c(C)noc3C)cc2C(=O)N([C@@H](C)CO)C[C@H]1C	18	4	-54	nt	nt	nt	nt
Cc1ccc(-c2ccc3c(c2)O[C@H](CN(C)C(=O)NC(C)C)[C@H](C)CN([C@H](C)CO)S3(=O)=O)cc1	32	-4	20	nt	nt	nt	nt
Cc1ccc(S(=O)(=O)N(C)C[C@H]2OCCCC[C@@H](C)Oc3ccc(NS(=O)(=O)c4cccs4)cc3C(=O)N([C@H](C)CO)C[C@H]2C)cc1	?	nt	-69	90	31	-29	-39
SMILES	T cruzi growth-1	C diff HTS	Pf Dd2 growth	T cruzi growth-2	T cruzi growth-3	3T3 cytotox	3T3 cytotox 2
Cc1ccc(S(=O)(=O)N2CC[C@@H]3[C@H](CO)Nc4ccc(C#Cc5ccccc5F)cc4[C@@H]32)cc1	85	55	-4	nt	nt	nt	nt
COc1cc(CN2CC3(CN(C(=O)Nc4cccc(F)c4)C3)c3c(n(C)c4cc(OC)ccc34)[C@@H]2CO)cc(OC)c1	nt	54	-31	nt	nt	nt	nt
C[C@@H]1CN([C@@H](C)CO)S(=O)(=O)c2ccc(-c3ccccc3)cc2O[C@H]1CN(C)C(=O)C1CCCCC1	?	0	-50	97*	53	34	0
C[C@H]1CN([C@@H](C)CO)S(=O)(=O)c2ccc(C#CC3CC3)cc2O[C@@H]1CN(C)C(=O)Cc1ccncc1	96*	-3	-50	104*	74	-30	-17
O=C(Cc1ccccc1)N1CC[C@@H]2[C@H]1c1cc(-c3cccc(F)c3)ccc1N[C@@H]2CO	90	4	-27	nt	nt	nt	nt
COc1ccc(S(=O)(=O)N(C)C[C@@H]2Oc3ccc(NC(=O)Cc4cn(C)c5ccccc45)cc3C(=O)N([C@@H](C)CO)C[C@@H]2C)cc1	102*	6	-73	85	27	-5	46*
CN1c2ccc(-c3cccc(C#N)c3)cc2[C@H]2[C@H](CCN2S(=O)(=O)c2ccc(F)cc2)[C@@H]1CO	96*	1	9	102*	48	18	13
C[C@H](CO)N1C[C@H](C)[C@@H](CN(C)Cc2ccccc2)Oc2ccc(NS(=O)(=O)c3ccc(Cl)cc3)cc2CC1=O	95	-1	-58	nt	nt	nt	nt
C[C@@H]1CCCCO[C@H](CN(C)Cc2ccc3c(c2)OCO3)[C@H](C)CN([C@@H](C)CO)C(=O)c2cc(NS(=O)(=O)c3ccc(F)cc3)ccc2O1	85	nt	-65	nt	nt	nt	nt
CCCNC(=O)[C@@H]1[C@@H](CO)[C@@H]2Cn3c(ccc(C4=CCCC4)c3=O)[C@@H]2N1C(=O)c1cnccn1	97*	1	-7	22	0	-22	-3
CCCNC(=O)N1C[C@H](C)[C@H](OC)CN(C)C(=O)c2ccc(NC(C)=O)cc2OC[C@H]1C	-46	nt	-36	nt	nt	nt	nt
Cc1ccc(S(=O)(=O)Nc2ccc3c(c2)C(=O)N([C@H](C)CO)C[C@H](C)[C@H](CN(C)CC2CC2)OCCCC[C@H](C)O3)cc1	?	1	-28	?	48	-15	13
